From the supplement of paper PMC10681739
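Further: Full-length recombinant human RUNX1 bound to double-stranded 36-bp genomic probes on a high-density microarray, scored as Alexa488 fluorescence per spot via anti-RUNX1 antibody, median of four replicate spots.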

Each sequence was assayed against RUNX1 (UniProt Q01196) (assay: RUNX1 binding intensity (PBM fluorescence), RUNX1 alone (arbitrary fluorescence units); higher = stronger binding). Details: RUNX1 concentration 2 nM; ETS1 concentration 0 nM.
Sequence of RUNX1 (Q01196 whole entry): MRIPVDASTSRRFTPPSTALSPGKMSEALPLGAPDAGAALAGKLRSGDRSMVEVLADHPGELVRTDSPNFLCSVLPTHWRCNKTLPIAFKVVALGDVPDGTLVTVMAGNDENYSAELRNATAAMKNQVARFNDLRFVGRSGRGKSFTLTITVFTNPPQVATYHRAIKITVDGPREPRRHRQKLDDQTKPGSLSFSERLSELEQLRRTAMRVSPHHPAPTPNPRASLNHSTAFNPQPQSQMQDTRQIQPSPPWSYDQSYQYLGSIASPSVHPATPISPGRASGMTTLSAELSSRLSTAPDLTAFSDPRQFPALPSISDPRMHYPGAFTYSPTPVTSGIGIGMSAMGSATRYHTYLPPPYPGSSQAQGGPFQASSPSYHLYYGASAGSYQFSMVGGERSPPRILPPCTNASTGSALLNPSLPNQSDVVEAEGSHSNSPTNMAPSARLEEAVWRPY
Procedure: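 Cooperative gcPBM on 36-bp genomic probes with neighbouring ETS1 and RUNX1 sites. Recombinant human RUNX1 (2 nM) was incubated alone or with ETS1 (25 nM) and detected with anti-RUNX1 antibody plus Alexa488 secondary. Values are medians over 4 replicate spots; the RUNX1+ETS1 data were normalised to the RUNX1-only data. The probes sit in constant array flanks that are not printed.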
Sequence TGGGTGCCGGATTCGGTGAGTGTGGTTCTCATGATG has an RUNX1 binding intensity of 654.
TGCTTTTCAGGTGCAGGAAGTGGTTTGCCTTTGCCC gave an RUNX1 binding intensity of 788.
TCTGGGGGAGGGGAAGGATGTGGTTTGCAGAGCGGA was tested, and the RUNX1 binding intensity was 1020.
For AGAGCGAGGAGGACTTCCTGCGGCAGGTCGGCGTGA, the RUNX1 binding intensity was 652.
In the case of TCTCTACTTCCCATTATTTCTGTGGTTAATTTCACC, the RUNX1 binding intensity is reported as 10400.
GTGAGCCTGTAAAGGAAATTGAGGTTATGTGGCTCA showed an RUNX1 binding intensity of 694.
For GCCCCCGGCTGGGCAGGATGTGGTGGCAGCTGCAGG, the RUNX1 binding intensity was 743.
In the case of AGCACTTCCGTTTGGGCAGGGCTGCGGGCCGGAGGG, the RUNX1 binding intensity is reported as 746.
In the case of TTTGTGCCCCAACTTCCTCTGTGGCTTTTGGGTGGG, the RUNX1 binding intensity is reported as 898.
In the case of CTGGGGAGGAAGCCTGAGGTGTGTGGTTTTGTTAAC, the RUNX1 binding intensity is reported as 1040.
GTAGCTCCTCCCACTTCCCGTGGTTTTCGGTTGAAC was tested, and the RUNX1 binding intensity was 1240.
Work on CGGCTGGCAGGAAGTGGCCACTTGAACCGCAGATGC yielded an RUNX1 binding intensity of 1190.
For CAGACACCAACGCTCGGAAACCGCCAGACACCAAGG, the RUNX1 binding intensity was 1030.
With GGGACGGGGAGGGCAGGATGTGGTCGCTCTTCCCTC the RUNX1 binding intensity was 822.
Sequence TTTAGACACCGCTTCCTGCCACAAGCCCAAGACTTA has an RUNX1 binding intensity of 918.
CCCGCTGTCACTTCCTGCTTCCCTCCCGCACACGTG showed an RUNX1 binding intensity of 1920.
For GTGGCGGGGCGGAAGTTCACATGTGTGGTATGTAGA, the RUNX1 binding intensity was 940.
GGCGGATGGGGAGAAGAGAGTGGCTGTGGTCTCTGG showed an RUNX1 binding intensity of 861.
With CCCGCGACACAAGGCGGATGTGGTACCCTCACTTGT the RUNX1 binding intensity was 820.
GCAGAAACAGGAAGAGACAGGGCTGACCGCAGCAGG gave an RUNX1 binding intensity of 1230.
TCGCCCACTTCCCCACCTCTCAAAAGACCACAGGCA was tested, and the RUNX1 binding intensity was 1560.
